Our source for the growth reduction values is the supplement of paper PMC12024424.

Where a name gives a salt, the structure may show the parent alone.

The test concerns Staphylococcus aureus Sa2 (MRSA, cystic fibrosis isolate). The experiment in a line: growth reduction vs untreated control (viable cell count); higher = stronger antibacterial activity; extreme values may be limits of the assay. To be noted: 0.1 mM; 24 h. The protocol: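 Single-dose screen of the MedChem Express Drug Repurposing Library (0.1 mM, 1% DMSO) against planktonic MRSA S. aureus Sa2 (CF isolate) in TSB in 96-well plates, 37 °C aerobic, 24 h. Assays were run in triplicate and repeated twice.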
Regarding `Cn1ncc(Cl)c1-c1cc(C(=O)N[C@H](CN)Cc2cccc(F)c2)sc1Cl` [Afuresertib], the growth reduction came to 100%.

Take `CNC(=O)c1cc(Oc2ccc(NC(=O)Nc3ccc(Cl)c(C(F)(F)F)c3)c(F)c2)ccn1` [Regorafenib (Hydrochloride)]: the growth reduction worked out at 100%. In the case of `O=C(NCc1c(F)cc(F)cc1F)c1cn2c(c(O)c1=O)C(=O)N1[C@H]3CC[C@H](C3)O[C@@H]1C2` [Bictegravir] it was 100%; in that of `COc1cc2c(Nc3ccc(Cl)c(Cl)c3F)ncnc2cc1OC[C@@H]1C[C@@H]2CN(C)C[C@@H]2C1` [Tesevatinib], 100%; in that of `O=C(NC[C@H]1CN(c2ccc(N3CCOCC3=O)cc2)C(=O)O1)c1ccc(Cl)s1` [Rivaroxaban], 100%. Turning to `CCCCCCNC(=O)n1cc(F)c(=O)[nH]c1=O` [Carmofur], the growth reduction is 100%. To `O=c1[nH]cc(F)c(=O)[nH]1` [5-Fluorouracil] belongs 100%. `O=C(O)c1ccc(-n2nc(-c3ccccc3O)nc2-c2ccccc2O)cc1` [Deferasirox] returned a growth reduction of 99%.

In turn, `CSc1ccc(OCc2ncc([N+](=O)[O-])n2C)cc1` [Fexinidazole] gave a growth reduction of 93%. To `CN(C)C(=O)/C=C/CNCCOc1ccc(/C(=C(/CC(F)(F)F)c2ccccc2)c2ccc3[nH]nc(F)c3c2)cn1` belongs 100%. To `CCCCCCCCCCCCCCCCOP(=O)([O-])OCC[N+](C)(C)C` [Miltefosine] belongs 100%; to `C=C(C)[C@@H]1CC[C@]2(C(=O)O)CC[C@]3(C)[C@H](CC[C@@H]4[C@@]5(C)CC[C@H](OC(=O)CC(C)(C)C(=O)O)C(C)(C)[C@@H]5CC[C@]43C)[C@@H]12` [Bevirimat], 100%; to `Cn1cc(-c2ccncc2)c(-c2ccc(OCc3ccc4ccccc4n3)cc2)n1` [Mardepodect (hydrochloride)], 97%.

`CCCCc1nc(-c2ccc(OCCCN(CC)CC)cc2)cn1-c1ccc(Oc2ccc(Cl)cc2)cc1` [Azeliragon] came in with a growth reduction of 100%.

`CC(=O)Oc1cccc2c1C(=O)c1c(OC(C)=O)cc(C(=O)O)cc1C2=O` [Diacerein] registered a growth reduction of 100%. In the case of `CN1CCN(c2ccc3nc(-c4c(N)c5c(F)cccc5[nH]c4=O)[nH]c3c2)CC1` [Dovitinib (lactate)] it was 99%; in that of `C=CC(=O)Nc1cc(Nc2nccc(-c3cn(C)c4ccccc34)n2)c(OC)cc1N(C)CCN(C)C` [Osimertinib mesylate], 100%. To `Cc1ncc(NC(=O)c2ccc(CN3CCN(C)CC3)c(C(F)(F)F)c2)cc1Nc1nccc(-c2cccnc2)n1` [Flumatinib] belongs 100%; to `COCc1c(C(C)C)nc(C(C)C)c(/C=C/[C@@H](O)C[C@@H](O)CC(=O)O)c1-c1ccc(F)cc1` [Cerivastatin (sodium)], 99%; to `CC(OC(=O)NCC1(CC(=O)O)CCCCC1)OC(=O)C(C)C` (stereo not given) [Gabapentin enacarbil], 93%. In the case of `Clc1ccc(Nc2nnc(Cc3ccncc3)c3ccccc23)cc1` [Vatalanib (dihydrochloride)] it was 100%.

Consider `CCCCc1oc2ccccc2c1C(=O)c1cc(I)c(OCCN(CC)CC)c(I)c1` [Amiodarone (hydrochloride)], for which the growth reduction turned out to be 98%. In the case of `CCCCCCCCOc1ccccc1C(=O)Nc1ccc(C(=O)OCC[N+](C)(CC)CC)cc1` [Otilonium (bromide)] it was 100%. Compound `OC(c1cc(C(F)(F)F)nc2c(C(F)(F)F)cccc12)C1CCCCN1` (stereo not given) [Mefloquine (hydrochloride)] gave a growth reduction of 100%. `CC/C(=C(\c1ccccc1)c1ccc(OCCN(C)C)cc1)c1ccccc1` [Tamoxifen (Citrate)] gave a growth reduction of 100%. For `CC(=O)OCC(=O)[C@@]1(O)CC[C@H]2[C@@H]3CCC4=CC(=O)C=C[C@]4(C)[C@H]3C(=O)C[C@@]21C` [Prednisone acetate], the growth reduction came to 100%. As for `CC(O)c1cc(C(=O)N[C@@H](C)Cn2ccc(-c3ccc(C#N)c(Cl)c3)n2)n[nH]1` (stereo not given in full) [Darolutamide], the growth reduction was found to be 100%. `CC1(C)CC[C@]2(C(=O)O)CC[C@]3(C)[C@H](C(=O)C=C4[C@@]5(C)C=C(C#N)C(=O)C(C)(C)[C@@H]5CC[C@]43C)[C@@H]2C1` [Bardoxolone]: the growth reduction is 100%. In the case of `CC[C@H](C)C(=O)O[C@H]1C[C@@H](C)C=C2C=C[C@H](C)[C@H](CC[C@@H]3C[C@@H](O)CC(=O)O3)[C@H]21` [Lovastatin] it was 100%. `C=CC[C@@H]1/C=C(\C)C[C@H](C)C[C@H](OC)[C@H]2O[C@@](O)(C(=O)C(=O)N3CCCC[C@H]3C(=O)O[C@H](/C(C)=C/[C@@H]3CC[C@@H](O)[C@H](OC)C3)[C@H](C)[C@@H](O)CC1=O)[C@H](C)C[C@@H]2OC` [Tacrolimus (monohydrate)]: the growth reduction is 100%.

The compound `O=C(Nc1ccccc1)c1ccccc1O` [Salicylanilide] came in with a growth reduction of 93%. To `CN(CCCCCCCCCCN(C)C(=O)Oc1cccc([N+](C)(C)C)c1)C(=O)Oc1cccc([N+](C)(C)C)c1` [Demecarium Bromide] belongs 98%; to `CC(OC(=O)c1ccc(Cc2c(O)c3ccccc3oc2=O)cc1)(C(F)(F)F)C(F)(F)F` [Tecarfarin], 100%; to `O=C(O)Cc1ccccc1Nc1c(Cl)cccc1Cl` [Diclofenac (diethylamine)], 100%. In the case of `CNC(=O)c1ccc(Nc2ncc(C(F)(F)F)c(NCc3nccnc3N(C)S(C)(=O)=O)n2)cc1` [Defactinib] it was 95%; in that of `Cc1nc(C(=O)NCC(=O)O)c(O)c2ccc(Oc3ccccc3)cc12` [Roxadustat], 98%. To `O=C(O)C[C@H]1CCc2c1[nH]c1ccc(OCc3ccc(C4CCCC4)c(C(F)(F)F)c3)cc21` [Etrasimod] belongs 100%; to `OCCN1CCN(CC/C=C2/c3ccccc3Sc3ccc(Cl)cc32)CC1` [Zuclopenthixol], 100%; to `O=C(c1ccc(OCCN2CCCCC2)cc1)c1c(-c2ccc(O)cc2)sc2cc(O)ccc12` [Raloxifene (hydrochloride)], 93%. The compound `Cc1nc(Nc2ccc(F)cc2)nc(N2CCc3ccccc3C2C)c1C` (stereo not given) [Revaprazan (hydrochloride)] gave a growth reduction of 100%.
